Reference: ChEMBL document CHEMBL3988442, “University of Dundee, Small-Polar-MMV Screening Library” (2021)
About 13,000 (27%) of roughly 48,000 compounds showed an effect of 50% or more. The list shows a part of the results.

System: Wolbachia pipientis
Test: Anti-Wolbachia Cell-Based Screen
Type: functional
Design: scale not given: in the data most compounds retested in dose-response had high values
Details: 5 µM

| SMILES | Percent Effect [%] |
| --- | --- |
| CCN(CC(=O)N(C)C)S(=O)(=O)c1cnc2c(c1)c(C)nn2C | 5.433 |
| Cc1ccc(N2CCCC(NCc3sccc3C)C2)nn1 (stereo unspecified) | 101 |
| c1ccc2sc(N3CCCC(Cn4cncn4)C3)nc2c1 (stereo unspecified) | 2.326 |
| CCc1nsc(N2CCCN(C(=O)c3ccsc3)CC2)n1 | 9.27 |
| CCn1cc(CN2CCCCC2CCn2ccnc2C)cc1C#N (stereo unspecified) | -5.966 |
| Cc1nc(C2CCN(C(=O)c3cnc(N(C)C)nc3)CC2)c2sccn12 | 121.8 |
| CCN(Cc1ccc(Cl)s1)S(=O)(=O)CCOC | -12.02 |
| COc1ccc(CC(=O)N2CCc3nc(C(=O)N(C)C)sc3CC2)cc1 | -11.26 |
| CN1CC(c2ccccc2)CC12CCN(C(=O)c1ccncc1)CC2 (stereo unspecified) | -13.44 |
| O=C(c1cnccn1)N1CCN(c2ccnc3ccsc23)CC1 | 3.546 |
| Cc1cc(C(=O)N2CCC3(CC2)CN(CCN(C)C)C(=O)O3)nc(C)n1 | -4.106 |
| COc1ccc2c(c1)CCCN(CC(=O)NCC1CCCO1)C2 (stereo unspecified) | 92.35 |
| Cc1noc(C)c1CCCNC(=O)C1CCCN(C(=O)C2CC2)C1 (stereo unspecified) | -0.7156 |
| Cc1nc(C)c(CN2CCOC(CN(C)c3cccnn3)C2)s1 (stereo unspecified) | -0.1768 |
| Cc1ccc2nc(-c3cnc(N)nc3)cc(C(=O)N(C)C)c2c1 | -1.148 |
| CCC(CNC(=O)c1c(C)nn(C)c1OC)Oc1ccccc1 (stereo unspecified) | -1.987 |
| CCn1cnnc1CNC(=O)N1CCN(Cc2ccccc2)CC1 | 4.693 |
| O=C(CCN1CCOC(C(F)(F)F)C1)NCc1cccc(Cl)c1 (stereo unspecified) | -5.951 |
| Cc1cc(CN(C)C(=O)c2ccc(C(F)(F)F)nc2)no1 | 4.429 |
| COc1nn(C)c2c1CCCN(C(=O)c1cccc(C)n1)C2.O=C(O)C(F)(F)F | 98.8 |
| O=C(c1cnn2c1OCCC2)N1CCC(Cc2ccccc2)CC1 | 143.8 |
| Cc1ccc(C(=O)NC(CN2CCCC2=O)c2ccccc2)c(=O)[nH]1 (stereo unspecified) | -15.69 |

| SMILES | Percent Effect [%] |
| --- | --- |
| Cc1cc(C(=O)N2CCN(c3nc4c(C)cccc4s3)CC2)no1 | 128.5 |
| CCC(CNC1CCN(C(C)=O)CC1)Oc1ccccc1Cl (stereo unspecified) | 3.786 |
| CN(C(=O)CNc1ccc(C#N)cc1)C1CCCCC1 | -20.31 |
| COc1ccccc1OCc1cc(C(=O)N2[C@H](C)CC[C@@H]2C)n[nH]1 | -29.7 |
| C=C(Cl)CN1CCC(C(=O)c2cc(F)ccc2F)CC1 | -0.07038 |
| Cc1nc(C2CCCN(C(=O)CN3CCCNC3=O)C2)sc1C (stereo unspecified) | 6.53 |
| CC(=O)Nc1nc(C(=O)N2CCCC2c2ccccc2C)cs1 (stereo unspecified) | -3.064 |
| COc1cccc(C(=O)N2CCN(Cc3nc(C(C)C)no3)CC2)c1 | 117.9 |
| O=C1CC[C@H](C(=O)N(Cc2cccc(Br)c2)C2CC2)N1 | 5.086 |
| CN(C)C(=O)CO[C@H]1CN(Cc2ccc3c(c2)OCO3)[C@@H]2COC[C@H]12.O=C(O)C(F)(F)F | 108 |
| Cc1nnc(N2C[C@H](OCC3CCCC3)[C@H]3OCCC[C@H]32)s1.O=C(O)C(F)(F)F | -7.444 |
| CN(Cc1ccccc1)CC(O)Cn1cnc2c(cnn2C)c1=O (stereo unspecified) | -10.76 |
| CCNC(=O)NC(c1ccc(C)cc1)c1cccc(S(C)(=O)=O)c1 (stereo unspecified) | 96.65 |
| CN1C(=O)CO[C@H]2CN(C(=O)Nc3ccc(F)cc3)C[C@H]21 | -3.92 |
| COc1c(C2CCCN2C(=O)Cc2c(C)noc2C)c(C)nn1C (stereo unspecified) | -5.371 |
| FC(F)(F)c1ccc(-c2cc(NC3CCNCC3)nc3[nH]ccc23)nc1 | -3.524 |
| CCOc1cc(C)nc(N2CCN(Cc3nccn3CC)CC2)n1 | -15.08 |
| Cc1occc(=O)c1OCc1noc(C(=O)NC(C)C)n1 | 81.24 |
| CN(Cc1ccco1)C[C@@H]1OC[C@H]2CN(Cc3nccs3)CC[C@H]21.O=C(O)C(F)(F)F.O=C(O)C(F)(F)F | 3.908 |
| CCN1CCn2c(C)cnc2C12CCN(C(=O)NCC(C)C)CC2.O=C(O)C(F)(F)F | 99.78 |
| Cc1cnn(CCNCC(O)COc2c(C)ccc(C)c2C)c1 (stereo unspecified) | -3.427 |
| O=C(c1ccco1)N1CCc2ncnc(NCc3ccccn3)c2CC1 | -3.443 |

| SMILES | Percent Effect [%] |
| --- | --- |
| O=C(Nc1cnc2n1CCCC2)c1cccc(OCC(F)(F)F)c1 | -7.584 |
| COCC(=O)N1Cc2nccn2CC(CN(C)Cc2cccnc2)C1 (stereo unspecified) | 3.316 |
| NC(=O)c1ccc(OCCCN2C[C@H](C3CC3)[C@@H](N)C2)cc1 | -11.21 |
| CCN(Cc1ccoc1)C(=O)c1cc2c(c(S(N)(=O)=O)c1)CCC2 | -33.33 |
| O=C(O)c1ccc(S(=O)(=O)Nc2ccc(Cl)c(F)c2)c(F)c1 | 4.995 |
| COc1ccc(C(C(=O)O)N2CCN(C3CCCC3)CC2)cc1C (stereo unspecified) | 19.06 |
| CN1C[C@@H](O)[C@]2(CCN(C(=O)OCc3ccccc3)C2)S1(=O)=O | 96.78 |
| CC(O)CC(C)(C)CNC(=O)Nc1cnn(-c2ccccc2F)c1 (stereo unspecified) | -9.575 |
| CCc1noc(CN2CCN(Cc3cccs3)CC2)n1 | 91.28 |
| COc1c(C2CCCN2C(=O)c2cnccn2)c(C)nn1C (stereo unspecified) | 114.6 |
| COCC(=O)N1CCCN(Cc2cc(O)c3ccccc3n2)CC1 | -35.6 |
| CC1CCN(C(=O)[C@@H]2C[C@H]3OCC[C@H]3N(Cc3ccoc3)C2)CC1.O=C(O)C(F)(F)F | -6.203 |
| O=S1(=O)C[C@@H]2[C@H](C1)N(S(=O)(=O)N1CCCC1)CCN2Cc1ccccc1 | -24.95 |
| Cc1cccc(N2Cc3c(NC4CCCC4)ncnc3N(C)CC2=O)c1 | 95.74 |
| CC(C)n1ccnc1C1CCN(C(=O)N2CCCC2)CC1 | -25.38 |
| CNC(=O)C1CCCN(c2nc3c(-c4ccccc4)csc3c(=O)[nH]2)C1 (stereo unspecified) | 3.58 |
| O=C1NCCN2CCN(C(=O)NCCc3ccccc3)CC12 (stereo unspecified) | -9.412 |
| NC(=O)c1cnc(NCC(=O)NCc2ccccc2)c(Cl)c1 | -2.32 |
| CC(C)[C@H](NS(C)(=O)=O)C(=O)NCc1cc(-c2ccco2)n[nH]1 | 84.23 |
| CCOC(=O)N1CCN(C(=O)C2Cc3ccccc3CN2C)CC1 (stereo unspecified) | 6.849 |
| COc1c(CNCC(O)c2ccccc2)c(C(C)C)nn1C (stereo unspecified) | 92.93 |
| Cc1ccc(Cl)c(NC(=O)NC2(C)CCOC2)c1 (stereo unspecified) | -14.51 |
